This passage reports growth results from PubChem BioAssay (NCI).

About 83,000 compounds went through this panel and 20% of them were active in at least one assay; those are over-represented in the sample as a whole.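 The test compound was applied at a single concentration to cells in 96-well plates for 48 hours, and percent growth was recorded.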 Activity calls are given as the source filed them. Rule for the calls: active = growth percent below 10; inactive = the rest.

For the assay, the system named is HL-60(TB) leukemia. The assay is described as follows: NCI-60 one-dose screen, 48 h (100 = growth as untreated, 0 = no growth, -100 = all killed). The note with it: 10 µM unless noted.
In the case of `CC(=O)Oc1ccccc1C(=O)N=C1[Se]CCN1C(=O)c1ccccc1OC(C)=O`, the growth was -34.4% (active).
In the case of `CN(Cc1ccccc1)c1ccc(SC#N)cc1` it was 17.5% (inactive); in that of `COc1ccc2oc(=O)cc(C(c3ccc[nH]3)c3ccc[nH]3)c2c1`, -20.2% (active).
With `C=C1C(=O)O[C@H]2[C@H]1CC/C(COC(=O)c1cc3cc(Cl)ccc3[nH]1)=C\CC[C@@]1(C)O[C@@H]21` the figure was -46% (active).
On to `Nc1nc(NC(=O)Nc2ccc(C(=O)O)cc2)nn1-c1ccc(S(N)(=O)=O)cc1`, for which the growth is 102% (inactive).
In the case of `COc1ccc2nc(/C=C/c3ccc(N(C)C)cc3)sc2c1`, the growth was 51.1% (inactive).
With `CC(=O)Cc1nsc(NC(=O)c2cc(-c3cc(Cl)ccc3Cl)oc2C)n1` the figure was 94.3% (inactive); with `CCCN1CCN(c2ccc3nc(-c4ccc5nc(-c6ccc(OCC)cc6)[nH]c5c4)[nH]c3c2)CC1`, 16.9% (inactive).
With `O=C(C[C@]1(O)C(=O)Nc2ccc(Br)cc21)c1ccco1` the figure was 107% (inactive); with `CS(=O)(=O)Nc1cccc(-c2ccc3ncnc(Nc4cncc(Cl)c4)c3c2)c1`, 35.5% (inactive).
With `C[C@]12CC[C@@H]3c4cc(OC(F)F)c(OS(N)(=O)=O)cc4CC[C@H]3[C@@H]1CC[C@@H]2OS(N)(=O)=O` the figure was 13.1% (inactive); with `C=CCOc1cccc(/C=C/C(=O)c2sc(Nc3cccnc3)nc2C)c1`, 43.3% (inactive).
With `CCOC(=O)c1cc(C(=O)c2ccc(OC)c(OC)c2)n2ccc(/C=C/c3cc[n+](CC(=O)c4ccc(OC)c(OC)c4)cc3)cc12`, the growth is 88.6% (inactive).
For the compound `COc1cccc(-c2nn(-c3ccccc3)cc2-c2ccnc(NCCNS(=O)(=O)c3ccc(Cl)cc3)c2)c1`, the growth was 7.06% (active).
With `C1=CN2CC(c3ccccc3)=NNC2c2ccccc21` (stereo not given), the growth is 81.6% (inactive).
For `Fc1cc(-c2nnc3n2NC(=Nc2ccc(Cl)cc2)CS3)c(Cl)cc1Cl`, the growth was 94.1% (inactive).
With `Nc1nccc(=S)[nH]1` the figure was 79.9% (inactive).
In the case of `Cc1ccc(C(=O)c2sc3nc4c(cc3c2N)CCCC4)c(C)c1` it was -3.28% (active).
In the case of `C[C@@H]1C(=O)N(C[C@H](Cc2ccccc2)NC(=O)OCc2ccccc2)[C@]1(Cc1ccccc1)C(=O)OC(C)(C)C` it was 81.5% (inactive); in that of `C1C[S+]2CC[S+]1CC2`, 111% (inactive).
`Nc1nc(SCc2cccc([N+](=O)[O-])c2)c2[nH]cnc2n1`: the growth is 94.9% (inactive).
Take `Cc1nccc2c3ccc(OCc4cn(-c5ccc(Br)cc5)nn4)cc3n(CCCc3ccccc3)c12`: the growth is 46.1% (inactive).
In the case of `OC(c1cc2cc(Br)ccc2c2cc(Br)ccc12)C1CCCCN1` (stereo not given) it was -61.8% (active); in that of `CSc1nc(N)c(N=Nc2ccc(S(=O)(=O)Nc3nnc(C)s3)cc2)c(=O)[nH]1`, 90.4% (inactive); in that of `COc1ccc(-c2nc3sccn3c2-c2ccnc(S(C)(=O)=O)n2)cc1`, 55.4% (inactive).
With `COc1ccc(S(=O)(=O)n2ccc(-c3ccc4c(c3)CCC(C)(C)O4)n2)cc1OC` the figure was 94.7% (inactive).
In the case of `CC/C(Cc1ccccc1)=C(/c1ccc(O)cc1)c1ccc(OCCN2CCCC2)cc1` it was -56.9% (active).
Consider `c1ccc(-c2n(Cc3ccc4ccccc4c3)cc[n+]2Cc2ccc3ccccc3c2)cc1`, for which the growth was -47.6% (active).
With `C[n+]1c2ccccc2nc2ccc(NCCO)cc21` the figure was 70.6% (inactive); with `Cc1ccccc1-n1nnc(C(=O)Nc2nc3ccc(F)cc3s2)c1C`, 1.12% (active).
With `COc1cc(C(=O)Nc2cc(O)c(C/C=C(\C)CCC=C(C)C)c(O)c2)cc2c1O[C@]1(C)CC[C@@H](O)C(C)(C)[C@H]1C2` the figure was -3.87% (active); with `Oc1ccccc1C=Nc1ccc(N2CCN(c3ccccc3)CC2)cc1`, 54.6% (inactive); with `COc1cc(NC(C)CCCNC(=O)CCC(=O)NCCCNCCCCCCCCNCCCNC(=O)CCC(=O)NCCCC(C)Nc2cc(OC)cc3cccnc23)c2ncccc2c1` (stereo not given), 56.5% (inactive).
With `N#Cc1c(NC(=O)NCc2ccccc2)sc2c1CCCCC2` the figure was -8.46% (active); with `COc1ccc(C/C(C)=C(/c2ccc(OCCN3CCCCCC3)cc2)c2ccc(OC(=O)c3ccccc3)cc2)cc1`, 68.7% (inactive).
As for `Cc1nc2cc(Nc3nc(Nc4ccc(F)cc4)nc(-c4cccs4)n3)ccc2n1Cc1ccccc1`, the growth is 28.1% (inactive).
Regarding `COc1cc(C2=NOC(c3cc(OC)c(OC)c(OC)c3)C2)ccc1OCCCCOc1cc2c(cc1OC)C(=O)N1CCC[C@H]1C=N2` (stereo not given in full), the growth is -22.7% (active).
In the case of `CCOC(=O)Oc1c(OC)cc(C(=O)c2ccc(OC)c(O)c2OC)cc1OC` it was -32.6% (active); in that of `CCSC1=NC2C(N(CC)C(=O)N2CC)N1/N=C/C=C/c1ccccc1[N+](=O)[O-]` (stereo not given), -49.4% (active).
In the case of `O=C1Nc2cc(-c3cccc([N+](=O)[O-])c3)ccc2/C1=C/c1ccc[nH]1` it was 101% (inactive).
